This is a sample that favours compounds with a hit; in the whole collection about 2.3% have one here.
PP1 counter: PP1-alpha phosphatase inhibitors, primary screen, counter-screen for PP5 inhibitor project, biochemical, fluorescence, OMFP substrate, single point. Serine/threonine-protein phosphatase PP1-alpha catalytic subunit (Homo sapiens), P62136. purified PP1alpha. inhibition, % at 6.7 µM. 0.9% of 320,000 active. AID 2235, 2010;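 active means inhibition above the mean inhibition of all tested compounds plus 3 SD, computed separately for each screening campaign, cut at about 15% in these data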
Target sequence (P62136 whole entry, looked up): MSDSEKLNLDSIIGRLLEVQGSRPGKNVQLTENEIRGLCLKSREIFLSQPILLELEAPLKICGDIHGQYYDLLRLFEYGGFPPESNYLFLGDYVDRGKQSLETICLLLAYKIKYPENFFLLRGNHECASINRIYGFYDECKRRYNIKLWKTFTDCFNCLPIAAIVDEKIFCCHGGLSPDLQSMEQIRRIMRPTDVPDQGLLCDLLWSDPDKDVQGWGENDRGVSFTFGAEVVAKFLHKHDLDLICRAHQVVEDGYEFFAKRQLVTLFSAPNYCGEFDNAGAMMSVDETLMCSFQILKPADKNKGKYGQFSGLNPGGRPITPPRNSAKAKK
EBNA-1 inhibitor: EBNA-1 DNA-binding inhibitors, primary screen, biochemical, fluorescence polarization; inhibition, % at 14.8 µM; 0.34% of 300,000 active; in the data active means inhibition above about 28%
bovine MsrA act: bovine MsrA enzyme activators, primary screen, biochemical, absorbance, HTS | Methionine sulfoxide reductase A (Bos taurus) | purified bovine MsrA, absorbance read-out | activation, % at 10.6 µM | 0.3% of 360,000 active; in the data active means activation above about 7.5%;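 further: 0% = vehicle and 100% = reference activator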
MsrA inhibitor: bovine MsrA enzyme inhibitors, primary screen, biochemical, absorbance, HTS | 0.75% of 360,000 active | inhibition, % at 15.5 µM | Methionine sulfoxide reductase A (Bos taurus) | purified bovine MsrA, absorbance read-out; in the data active means inhibition above about 4.5%;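 further: 0% = vehicle wells with enzyme and 100% = reference inhibitor wells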
PP5 inh: PP5 phosphatase inhibitors, primary screen, biochemical, fluorescence; Serine/threonine-protein phosphatase 5 (Homo sapiens), P53041; purified PP5c, OMFP substrate fluorescence; inhibition, % at 6.7 µM; 0.18% of 320,000 active;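 active means inhibition above the campaign's mean inhibition across all tested compounds plus 3 SD, cut at about 9.5% in these data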;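 further: 0% = DMSO only and 100% = 100 µM cantharidin control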
ZTA DNA inh: blocks Epstein-Barr virus ZTA, an EBNA-1 counter-screen | AID 2234 | inhibition, % at 11 µM | P03206 | 0.15% of 320,000 active | ZTA-DNA binding, fluorescence polarization; in the data active means inhibition above about 33%
Target sequence (P03206 whole entry, looked up): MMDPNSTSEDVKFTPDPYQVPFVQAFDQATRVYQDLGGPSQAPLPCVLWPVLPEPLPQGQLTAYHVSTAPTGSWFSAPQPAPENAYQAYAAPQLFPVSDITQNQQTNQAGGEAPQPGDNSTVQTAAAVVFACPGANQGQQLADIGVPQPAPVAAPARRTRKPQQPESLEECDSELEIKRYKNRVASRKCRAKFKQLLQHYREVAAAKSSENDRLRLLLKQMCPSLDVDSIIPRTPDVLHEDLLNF
PP1 confirm: PP1 phosphatase inhibitors, confirmation, biochemical, fluorescence, OMFP substrate, triplicate. AID 2358, 2010. shares compounds with PP1 counter. 52% of 1,900 active. inhibition, % at 6.7 µM. purified PP1alpha;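 active means mean PP1 inhibition above a set limit taken from the earlier primary screen, cut at about 15% in these data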
PP5 counter: PP5 phosphatase inhibition by PP1 hits, confirmation, counter-screen for PP1 inhibitor project, biochemical, fluorescence, triplicate; shares compounds with PP1 counter; purified PP5c, OMFP fluorescence; inhibition, % at 6.7 µM; 4% of 1,900 active; AID 2360, 2010;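 active means mean PP5 inhibition over triplicate wells above about 9.5% taken from the earlier PP1 screen, limit read from the data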
The depositor's hits bear a star; x = no result shown.

SMILES	PP1 counter	EBNA-1 inhibitor	bovine MsrA act	MsrA inhibitor	PP5 inh	ZTA DNA inh	PP1 confirm	PP5 counter
CN(C(=O)c1cccc(NC(=O)Cc2ccc(NC(=O)C3CCN(C(=O)CCc4ccccc4)CC3)cc2)c1)C1CCC1	x	x	4	-1	x	x	x	x
NC(=O)[C@H](Cc1cc2ccccc2s1)NC(=O)[C@@H]1CC2(CC(c3cccc(NC(=O)[C@@H]4CCC(=O)N4)c3)=NO2)CN1C(=O)c1ccccc1 (stereo partly specified)	1	1	0	0	0	1	x	x
COc1ccc(NC(=O)C2C3C=CC(O3)C2C(=O)O)cc1 (stereo unspecified)	-1	7	-3	1	7	10	x	x
CCOc1ccc(S(=O)(=O)NCc2ccc(OC)cc2)c2cccnc12	68*	2	-9	1	-1	11	-1	2
CC(C)(C)c1cc(NCCCn2ccnc2)n2ncc(-c3ccccc3)c2n1	21*	-9	-2	-1	2	10	14	3
COc1ccc(/C=N/NC(=O)CCC(=O)Nc2ccc(F)cc2)c(OC)c1	1	3	-10	4	0	1	x	x
Cn1c(=O)c(=O)n(C)c2cc(S(=O)(=O)N3CCCC3C(=O)Nc3ccc(F)cc3)ccc21 (stereo unspecified)	-1	-11	-2	2	2	-21	x	x
CN(CC(=O)Nc1ccccc1Cl)C(=O)c1ccc(COc2ccccc2)cc1	-6	7	-1	1	2	5	x	x
O=C(NCCc1ccccc1)c1nc2c(nnn2Cc2ccccc2Cl)c(=O)[nH]1	47*	12	-6	0	0	19	21*	-1
CCC(=O)Nc1ccc(C(=O)NNC(=O)COc2cc(C)ccc2C)cc1	0	8	-4	1	0	1	x	x
COc1ccc(NC(=O)c2c(C)cc(=O)oc2C)c(OC)c1	36*	9	4	1	-1	6	-7	-5
COc1cccc(-n2nnc3c(=O)n(Cc4ccc(F)cc4)cnc32)c1	40*	18	-2	0	2	-6	-2	-1
O=C(O)c1ccc2c(=O)n3c(nc2c1)/C(=C/c1cccc(Cl)c1Cl)CCCC3	3	-5	2	-1	-4	-13	x	x
O=[N+]([O-])c1ccc(Cl)c2c1C1C=CCC1C(c1ccccn1)N2 (stereo unspecified)	7	13	-3	0	3	0	x	x
COc1ccc(C(=O)NCCCn2ccnc2)cc1	-1	-7	-1	3	3	8	x	x
CCCn1c(=O)c(C(=O)Nc2ncccc2O)c(O)c2ccccc21	x	x	-2	0	x	x	x	x
O=C(/C=C/c1ccco1)NC(=S)Nc1cccc(-c2nc3ccccc3s2)c1	24*	-8	-4	3	3	-3	10	1
COCCn1c(C)cc(C2=NNC(=Nc3ccc(OC)cc3)SC2)c1C	20*	-5	-3	x	1	3	8	-3
CCc1nnc(NC(=O)c2ccc(S(=O)(=O)N(C)Cc3ccccc3)cc2)o1	37*	2	-7	1	3	-6	34*	4
COc1ccc(CNC(=O)c2ccc(CNc3c(NC4CCCCC4)c(=O)c3=O)cc2)cc1	25*	7	-4	1	2	-4	14	-4
COc1ccc(C2CC(c3ccccc3)=NN2C(=O)COC(=O)c2cc(S(=O)(=O)N3CCOCC3)ccc2Cl)cc1 (stereo unspecified)	20*	1	-1	0	6	4	9	-2
COc1cc(/C=C2\SC(=O)N(c3cccc(Cl)c3)C2=O)cc([N+](=O)[O-])c1O	x	x	-2	1	x	x	x	x
COC(=O)c1ccc(C23CC4(C2)[C@H](CN(Cc2cccnc2)[C@@H]4c2ccccc2)C3c2ccccc2)cc1 (stereo partly specified)	8	2	1	1	3	-2	x	x
COc1cc(OC)cc(-n2nnnc2SCC(=O)NC2CCCC2)c1	-1	12	0	0	0	19	x	x
C=CCOc1cccc(C2C(C(=O)c3ccc(C)o3)=C(O)C(=O)N2c2nccs2)c1 (stereo unspecified)	22*	5	-5	1	-1	16	15*	-2
SMILES	PP1 counter	EBNA-1 inhibitor	bovine MsrA act	MsrA inhibitor	PP5 inh	ZTA DNA inh	PP1 confirm	PP5 counter
CN(CC(=O)Nc1cccc(F)c1)C(=O)c1ccccc1Cc1ccccc1	0	-20	-4	0	3	-10	x	x
O=C1NCN(c2ccccc2)C12CCN(CCCC(c1ccc(F)cc1)c1ccc(F)cc1)CC2	19*	6	-2	-1	4	-10	-9	5
C=CCOC(=O)C1=C(C)NC(SCC(=O)Nc2nccs2)=C(C#N)C1c1ccc(Cl)cc1 (stereo unspecified)	23*	10	-4	0	1	-19	7	3
COc1ccc(N2C(=O)c3n[nH]c(C)c3C2c2ccccc2)cc1 (stereo unspecified)	x	x	x	-2	x	x	x	x
COc1cnc(-c2ccccn2)nc1Sc1ccccc1Cl	47*	-5	-11	0	6	-13	51*	6
C/C(CC(=O)Nc1ccc(Cl)c(C(F)(F)F)c1)=N\NC(=O)c1cc2ccccc2cc1O	19*	2	-5	2	3	-3	8	-3
CCCC[n+]1c2ccccc2cc2ccccc21	22*	-21	-2	-1	3	-2	19*	0
CC(=O)c1cccc(CN2CCN(Cc3ccccc3)C(CCO)C2)c1 (stereo unspecified)	-1	-5	3	-1	0	1	x	x
CCC[n+]1c2ccccc2cc2ccccc21	25*	-11	-2	-1	-4	-11	20*	1
O=C(OCC(=O)N1N=C(c2ccc(Cl)cc2)CC1c1ccco1)c1cccnc1 (stereo unspecified)	x	x	-13	0	x	x	x	x
